Source: the supplement of paper PMC10811239

tested on: LEGO organoid PTN (PTEN-/-; TP53-/-; NF1-/-); test: bioluminescence (viable cell) signal fold change after vs before treatment, normalised to DMSO (ratio); higher = more tumour cell growth / less inhibition; settings: 10 µM; treatment time 6 days
Procedure: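 Luc2-labelled iPSC-derived glioblastoma-like organoids (LEGOs, genotypes PT = PTEN-/-;TP53-/-, PTCC = plus CDKN2A/B-/-, PTN = plus NF1-/-) were treated with 10 uM drug for 6 days (applied every other day) at 37 C. Bioluminescence imaging was done before treatment and 2 days after the last dose. BLI signals were normalised to the DMSO control on the same day and then to the pre-treatment signal (N=3).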

Compound	bioluminescence
COc1ccc2c(c1)c(CC(=O)O)c(C)n2C(=O)c1ccc(Cl)cc1 [Indometacin]	1.76
Nc1nc(NC2CC2)c2ncn([C@H]3C=C[C@@H](CO)C3)c2n1 [Abacavir]	3.33
CCc1nn(CCCN2CCN(c3cccc(Cl)c3)CC2)c(=O)n1CCOc1ccccc1.Cl [Nefazodone hydrochloride]	0.52
Cl.O=C1CC2(CCCC2)CC(=O)N1CCCCN1CCN(c2ncccn2)CC1 [Buspirone hydrochloride]	0.759
Nc1cccc2c1CN(C1CCC(=O)NC1=O)C2=O (stereo not drawn) [Lenalidomide]	3.63
C[C@@H](Oc1cc(-c2cnn(C3CCNCC3)c2)cnc1N)c1c(Cl)ccc(F)c1Cl [Crizotinib]	0.303
Nc1nc(=O)c2c(CCc3ccc(C(=O)N[C@@H](CCC(=O)[O-])C(=O)[O-])cc3)c[nH]c2[nH]1.Nc1nc(=O)c2c(CCc3ccc(C(=O)N[C@@H](CCC(=O)[O-])C(=O)[O-])cc3)c[nH]c2[nH]1.O.O.O.O.O.[Na+].[Na+].[Na+].[Na+] [Pemetrexed Disodium Hydrate]	1.05
C[C@H]1COc2c(N3CCN(C)CC3)c(F)cc3c(=O)c(C(=O)O)cn1c23 [Levofloxacin]	0.861
CC(=O)OCC(=O)[C@@]1(O)CC[C@H]2[C@@H]3CCC4=CC(=O)C=C[C@]4(C)[C@H]3[C@@H](O)C[C@@]21C [Prednisolone-21-acetate]	0.956
CC(=O)OCC(=O)[C@@]1(O)[C@H](C)C[C@H]2[C@@H]3CCC4=CC(=O)C=C[C@]4(C)[C@@]3(F)[C@@H](O)C[C@@]21C [Dexamethason acetate]	1.53
CC1(C)S[C@@H]2[C@H](NC(=O)[C@H](N)c3ccc(O)cc3)C(=O)N2[C@H]1C(=O)O.O.O.O [Amoxicillin trihydrate]	0.841
NC(=O)c1cn(Cc2c(F)cccc2F)nn1 [Rufinamide]	1
NCCS(=O)(=O)O [Taurine]	0.673
CNCCC(Oc1ccc(C(F)(F)F)cc1)c1ccccc1.Cl (stereo not drawn) [Fluoxetine hydrochloride]	0.924
CC(=O)N[C@@H](CS)C(=O)O [Acetylcysteine]	3.17
O=NN(CCCl)C(=O)NC1CCCCC1 [Lomustine]	1.92
CCC(CC)O[C@@H]1C=C(C(=O)O)C[C@H](N)[C@H]1NC(C)=O [Oseltamivir acid]	1.58
CO[C@H]1C[C@@H]2CC[C@@H](C)[C@@](O)(O2)C(=O)C(=O)N2CCCC[C@H]2C(=O)O[C@H]([C@H](C)C[C@@H]2CC[C@@H](OC(=O)C(C)(CO)CO)[C@H](OC)C2)CC(=O)[C@H](C)/C=C(\C)[C@@H](O)[C@@H](OC)C(=O)[C@H](C)C[C@H](C)/C=C/C=C/C=C/1C [Temsirolimus]	0.856
Cl.NCC(=O)CCC(=O)O [5-Aminolevulinic acid hydrochloride]	1.19

Compound	bioluminescence
CCCOc1ccc(S(=O)(=O)NCCC2CCCN2C)cc1-c1nc2c(CCC)nn(C)c2c(=O)[nH]1 (stereo not drawn) [Udenafil]	1.09
CCCc1nc(C)c2c(=O)[nH]c(-c3cc(S(=O)(=O)N4CCN(CC)CC4)ccc3OCC)nn12 [Vardenafil]	1.29
Cc1ccnc2c1NC(=O)c1cccnc1N2C1CC1 [Nevirapine]	1.73
CC(=O)O.Cc1c(-c2ccc(O)cc2)n(Cc2ccc(OCCN3CCCCCC3)cc2)c2ccc(O)cc12 [Bazedoxifene acetate]	0.0363
C[C@H]1[C@H](NC(=O)/C(=N\OC(C)(C)C(=O)O)c2csc(N)n2)C(=O)N1S(=O)(=O)O [Aztreonam]	1.4
CCc1c2c(nc3ccc(OC(=O)N4CCC(N5CCCCC5)CC4)cc13)-c1cc3c(c(=O)n1C2)COC(=O)[C@]3(O)CC [Irinotecan]	0.884
O=C(CCCCCCC(=O)Nc1ccccc1)NO [Vorinostat]	0.384
CC/C(=C(/CC)c1ccc(O)cc1)c1ccc(O)cc1 [Diethylstilbestrol]	2.47
CC[C@@H]1/C=C(\C)C[C@H](C)C[C@H](OC)[C@H]2O[C@@](O)(C(=O)C(=O)N3CCCC[C@H]3C(=O)O[C@H](/C(C)=C/[C@@H]3CC[C@H](Cl)[C@H](OC)C3)[C@H](C)[C@@H](O)CC1=O)[C@H](C)C[C@@H]2OC [Pimecrolimus]	0.347
CC1=NN(c2ccccc2)C(=O)C1 [Edaravone]	1.12
CCOC(=O)OC(C)OC(=O)[C@@H]1N2C(=O)[C@@H](NC(=O)[C@H](N)c3ccccc3)[C@H]2SC1(C)C.Cl (stereo partly drawn) [Bacampicillin hydrochloride]	3.29
CCN(CC)CCNC(=O)c1cc(Cl)c(N)cc1OC [5-Chloro-2-methoxyprocainamide]	1.62
NC(=O)N[C@@H](CCC(=O)O)C(=O)O [Carglumic Acid]	1.55
CN(C)CCCN1c2ccccc2CCc2ccc(Cl)cc21.Cl [Clomipramine hydrochloride]	1.5
CCc1cc2c(cc1N1CCC(N3CCOCC3)CC1)C(C)(C)c1[nH]c3cc(C#N)ccc3c1C2=O [Alectinib]	0.961
Cc1cn(-c2cc(NC(=O)c3ccc(C)c(Nc4nccc(-c5cccnc5)n4)c3)cc(C(F)(F)F)c2)cn1 [Nilotinib]	3.9
CCCN(CCC)S(=O)(=O)c1ccc(C(=O)O)cc1 [Probenecid]	1.62
CS(=O)(=O)CCNCc1ccc(-c2ccc3ncnc(Nc4ccc(OCc5cccc(F)c5)c(Cl)c4)c3c2)o1.Cc1ccc(S(=O)(=O)O)cc1.Cc1ccc(S(=O)(=O)O)cc1 [Lapatinib Ditosylate]	0.778
Cl.O=C1c2cccc3c2[C@H](CCC3)CN1[C@@H]1CN2CCC1CC2 [Palonosetron hydrochloride]	1.4
